The whole screen tested about 5,500 compounds, of which about 2,000 (36%) were called active. Roughly 18% stayed inconclusive and do not appear here. This is one part of the list. A number with no mark means an inactive call. Rule as the data show it: active = normalized growth mostly below about 0.91 (no sharp cut-off); inconclusive = no clear call, values can overlap the other calls; inactive = mostly above about 0.92.
Assay: chemical genetic growth profiling, strain panel (AID 1159580);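 also: tested at 20 µM; growth read once vehicle control cultures reached saturation at 30 °C; 1 = growth at the plate median or of vehicle wells; lower values mean less growth of the strain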
Conditions: growth OD

C=C(C)c1cc2cc(C(C)=O)c(O)cc2o1
normalized growth (S. cerevisiae deletion strains, locus YJL187C, strain SWE1, active compounds read low): 0.994
normalized growth (S. cerevisiae deletion strains, locus YJR066W, strain TOR1, active compounds read low): 0.886
normalized growth (S. cerevisiae deletion strains, locus YKL009W, strain mrt4, active compounds read low): 0.939
normalized growth (S. cerevisiae deletion strains, locus YKL068W, active compounds read low): 0.934 (active)
normalized growth (S. cerevisiae deletion strains, locus YKL085W, strain MDH1 (second series), active compounds read low): 0.918 (active)
normalized growth (S. cerevisiae deletion strains, locus YKL085W, strain MDH1, active compounds read low): 0.918 (active)
normalized growth (S. cerevisiae deletion strains, locus YKL160W, strain elf1, active compounds read low): 0.92
normalized growth (S. cerevisiae deletion strains, locus YKL190W, strain CNB1, active compounds read low): 0.954
normalized growth (S. cerevisiae deletion strains, locus YKR001C, strain vps1, active compounds read low): 0.932
normalized growth (S. cerevisiae deletion strains, locus YKR026C, strain gcn3, active compounds read low): 0.966
normalized growth (S. cerevisiae deletion strains, locus YKR091W, strain srl3, active compounds read low): 0.979
normalized growth (S. cerevisiae deletion strains, locus YLL001W, strain dnm1, active compounds read low): 0.916
normalized growth (S. cerevisiae deletion strains, locus YLL026W, active compounds read low): 0.977
normalized growth (S. cerevisiae deletion strains, locus YLL041C, strain sdh2, active compounds read low): 0.97
normalized growth (S. cerevisiae deletion strains, locus YLR027C, strain aat2, active compounds read low): 0.964
normalized growth (S. cerevisiae deletion strains, locus YLR039C, strain RIC1, active compounds read low): 0.831
normalized growth (S. cerevisiae deletion strains, locus YLR058C, strain SHM2, active compounds read low): 0.948
normalized growth (S. cerevisiae deletion strains, locus YLR102C, strain apc9, active compounds read low): 0.931
normalized growth (S. cerevisiae deletion strains, locus YLR113W, strain HOG1, active compounds read low): 0.834 (active)
normalized growth (S. cerevisiae deletion strains, locus YLR221C, strain rsa3, active compounds read low): 0.975
normalized growth (S. cerevisiae deletion strains, locus YLR258W, strain gsy2, active compounds read low): 0.932
normalized growth (S. cerevisiae deletion strains, locus YLR262C, strain YPT6 (second series), active compounds read low): 0.834 (active)
normalized growth (S. cerevisiae deletion strains, locus YLR268W, strain sec22, active compounds read low): 0.945
normalized growth (S. cerevisiae deletion strains, locus YLR320W, strain mms22, active compounds read low): 0.908
normalized growth (S. cerevisiae deletion strains, locus YLR342W, strain FKS1 (second series), active compounds read low): 0.894
normalized growth (S. cerevisiae deletion strains, locus YLR342W, strain FKS1, active compounds read low): 0.978
normalized growth (S. cerevisiae deletion strains, locus YLR357W, strain rsc2, active compounds read low): 1.01
normalized growth (S. cerevisiae deletion strains, locus YLR370C, strain arc18, active compounds read low): 0.971
normalized growth (S. cerevisiae deletion strains, locus YLR371W, strain rom2, active compounds read low): 0.776 (active)
normalized growth (S. cerevisiae deletion strains, locus YLR384C, strain iki3, active compounds read low): 0.977
normalized growth (S. cerevisiae deletion strains, locus YLR418C, strain cdc73, active compounds read low): 0.861
normalized growth (S. cerevisiae deletion strains, locus YML016C, strain PPZ1, active compounds read low): 0.906 (active)
normalized growth (S. cerevisiae deletion strains, locus YML032C, strain rad52, active compounds read low): 0.942
normalized growth (S. cerevisiae deletion strains, locus YML120C, strain ndi1, active compounds read low): 0.932
normalized growth (S. cerevisiae deletion strains, locus YML124C, strain tub3, active compounds read low): 0.906 (active)
normalized growth (S. cerevisiae deletion strains, locus YMR058W, strain fet3, active compounds read low): 0.954
normalized growth (S. cerevisiae deletion strains, locus YMR078C, strain ctf18, active compounds read low): 0.909 (active)
normalized growth (S. cerevisiae deletion strains, locus YMR125W, strain sto1, active compounds read low): 0.982
normalized growth (S. cerevisiae deletion strains, locus YMR129W, active compounds read low): 0.966
normalized growth (S. cerevisiae deletion strains, locus YMR205C, strain PFK2, active compounds read low): 0.906
normalized growth (S. cerevisiae deletion strains, locus YMR223W, strain ubp8, active compounds read low): 0.967
normalized growth (S. cerevisiae deletion strains, locus YMR231W, strain pep5, active compounds read low): 0.997
normalized growth (S. cerevisiae deletion strains, locus YMR307W, strain GAS1, active compounds read low): 0.904
normalized growth (S. cerevisiae deletion strains, locus YNL067W, strain RPL9B, active compounds read low): 0.986
normalized growth (S. cerevisiae deletion strains, locus YNL071W, strain lat1, active compounds read low): 0.861 (active)
normalized growth (S. cerevisiae deletion strains, locus YNL128W, strain TEP1, active compounds read low): 0.928
normalized growth (S. cerevisiae deletion strains, locus YNL183C, strain NPR1, active compounds read low): 0.889
normalized growth (S. cerevisiae deletion strains, locus YNL209W, strain ssb2, active compounds read low): 0.967
normalized growth (S. cerevisiae deletion strains, locus YNL233W, strain BNI4, active compounds read low): 0.952
normalized growth (S. cerevisiae deletion strains, locus YNL248C, strain rpa49, active compounds read low): 0.956
normalized growth (S. cerevisiae deletion strains, locus YNL250W, strain rad50, active compounds read low): 0.932
normalized growth (S. cerevisiae deletion strains, locus YNL271C, strain bni1, active compounds read low): 0.957
normalized growth (S. cerevisiae deletion strains, locus YNL298W, strain CLA4, active compounds read low): 0.909 (active)
normalized growth (S. cerevisiae deletion strains, locus YNL307C, strain MCK1, active compounds read low): 0.895 (active)
normalized growth (S. cerevisiae deletion strains, locus YNL322C, strain KRE1 (second series), active compounds read low): 0.979
normalized growth (S. cerevisiae deletion strains, locus YNR049C, strain mso1, active compounds read low): 0.976
normalized growth (S. cerevisiae deletion strains, locus YNR052C, strain pop2, active compounds read low): 0.97
normalized growth (S. cerevisiae deletion strains, locus YOL006C, strain TOP1, active compounds read low): 0.714
normalized growth (S. cerevisiae deletion strains, locus YOL012C, strain htz1): 0.842
normalized growth (S. cerevisiae deletion strains, locus YOL147C, strain pex11, active compounds read low): 0.923 (active)
normalized growth (S. cerevisiae deletion strains, locus YOR001W, strain rrp6, active compounds read low): 0.982
normalized growth (S. cerevisiae deletion strains, locus YOR061W, strain CKA2, active compounds read low): 0.933
normalized growth (S. cerevisiae deletion strains, locus YOR069W, strain VPS5, active compounds read low): 0.968
normalized growth (S. cerevisiae deletion strains, locus YOR070C, strain gyp1, active compounds read low): 0.979
normalized growth (S. cerevisiae deletion strains, locus YOR080W, strain dia2, active compounds read low): 0.984
normalized growth (S. cerevisiae deletion strains, locus YOR083W, strain WHI5, active compounds read low): 0.929
normalized growth (S. cerevisiae deletion strains, locus YOR106W, strain vam3, active compounds read low): 0.965
normalized growth (S. cerevisiae deletion strains, locus YOR136W, strain idh2, active compounds read low): 0.943
normalized growth (S. cerevisiae deletion strains, locus YOR144C, strain elg1, active compounds read low): 0.936
normalized growth (S. cerevisiae deletion strains, locus YOR184W, strain ser1, active compounds read low): 0.845 (active)
normalized growth (S. cerevisiae deletion strains, locus YOR231W, strain MKK1, active compounds read low): 0.93
normalized growth (S. cerevisiae deletion strains, locus YOR265W, strain rbl2, active compounds read low): 0.96
normalized growth (S. cerevisiae deletion strains, locus YOR270C, strain vph1, active compounds read low): 0.88
normalized growth (S. cerevisiae deletion strains, locus YOR290C, strain snf2, active compounds read low): 0.893
normalized growth (S. cerevisiae deletion strains, locus YOR316C, strain cot1, active compounds read low): 0.913 (active)
normalized growth (S. cerevisiae deletion strains, locus YPL051W, strain arl3, active compounds read low): 0.917
normalized growth (S. cerevisiae deletion strains, locus YPL078C, strain atp4, active compounds read low): 0.877 (active)
normalized growth (S. cerevisiae deletion strains, locus YPL106C, strain sse1, active compounds read low): 0.895
normalized growth (S. cerevisiae deletion strains, locus YPL240C, strain hsp82, active compounds read low): 0.961
normalized growth (S. cerevisiae deletion strains, locus YPL256C, strain CLN2, active compounds read low): 0.897
normalized growth (S. cerevisiae deletion strains, locus YPR119W, strain clb2, active compounds read low): 0.942
normalized growth (S. cerevisiae deletion strains, locus YPR141C, strain kar3, active compounds read low): 0.906 (active)
normalized growth (S. cerevisiae deletion strains, locus YPR163C, strain tif3, active compounds read low): 0.976
normalized growth (S. cerevisiae deletion strains, locus YPR167C, strain met16, active compounds read low): 0.927
normalized growth (S. cerevisiae deletion strains, strain wtn01, active compounds read low): 0.89 (active)
normalized growth (S. cerevisiae strains, strain wild type, active compounds read low): 0.929

From PubChem BioAssay AID1159580 (chemical genetic matrix, 2015)
